Reference: PubChem BioAssay AID651820 (National Center for Advancing Translational Sciences (NCATS), 2012)
Where “and” joins values, the source holds several entries; their conditions need not be identical. Equal entries are not always repeated. The whole screen tested about 340,000 compounds, of which about 12,000 (3.5%) were called active. Another 18% or so got no clear call; they are omitted. What follows is part of a selection rich in actives, with near analogues and random picks from the rest. Values without a mark were called inactive. Calls follow the shape of the dose curve; as a rule, active = well fitted inhibition curve with a large enough effect; inconclusive = small, poorly fitted or top-dose-only effect, or another doubt; inactive = no such curve, though single readings can be large or run the other way.

Assay: qHTS Assay for Inhibitors of Hepatitis C Virus (HCV)
Conditions: Huh7.5.1 HCVcc-Cre infection, luciferase reporter, 44 h; series mostly up to 41.8 µM; activity change, negative = inhibition: at the top concentration
Outline: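 Whole-lifecycle infectious HCVcc-Cre system; cells 1,000/well, compound then virus (~0.5 moi) added 4 h after plating, 44 h culture. Luciferase read 15 sec following 15 min substrate incubation, room temp.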
% is scaled to controls: 0 for no effect and ±100 for the full control effect; potency is read from the fitted curve at half-maximal effect.

In order of rising “activity change, negative = inhibition” value:
1. O=C(Nc1nc(-c2ccncc2)cs1)C1COc2ccccc2O1 (stereo unspecified)  -28%
2. COc1ccccc1CNS(=O)(=O)c1cc2c3c(c1)CCC(=O)N3CCC2  -27.5%
3. Cc1cc2nc(-c3ccc(NC(=O)c4cccnc4)cc3)oc2cc1C  -25.6%
4. O=C(Cc1ccccc1)NNC(=O)C1CCN(c2ncccn2)CC1  -20.5%
5. CC(OC(=O)CNC(=O)c1cccc(F)c1)C(=O)NC1CCCCC1C (stereo unspecified)  -18.8%
6. CCCNC(=O)c1ccc(Cl)c(Cl)c1  -15.3%
7. COc1ccc(-n2nc(C(=O)NCC(=O)N3CCN(c4ccccc4OC)CC3)c3ccccc3c2=O)c(OC)c1  -14%
8. CN(Cc1cnccn1)C(=O)c1cc(COc2cccc(C(F)(F)F)c2)on1  -13.9%
9. Cc1csc(NC(=O)C2=COCCO2)n1  -13.4%
10. Cc1cccc(NC(=O)Nc2ccc(OCc3ccccc3)cc2)n1  -13.2%
11. CC(=O)NCCC(=O)Nc1nc(-c2ccc3c(c2)OCCO3)cs1  -11.8%
12. Cn1cc(C2OC(=O)c3ccccc32)c2ccccc21 (stereo unspecified)  -11.7%
13. Cc1cc([N+](=O)[O-])ccc1NS(=O)(=O)c1ccccc1  -10.6%
14. Cc1ccc(OCc2cc(C(=O)N(C)CCc3ccccc3)no2)cc1C  -9.29%
15. Cc1ccc(C)c(NC(=O)COC(=O)CSc2ccccc2)c1  -8.78%
16. Cc1cc(=O)n2nc(N3CCC(C(=O)Nc4c(F)c(F)c(F)c(F)c4F)CC3)sc2n1  -8.41%
17. O=C(Nc1cccc(S(=O)(=O)NC2=NCCC2)c1)c1ccc(F)cc1F  -7.06%
18. Cc1ccc(S(=O)(=O)N2CCCCC2)cc1C(=O)N1CCN(CCO)CC1  -5.13%
19. COc1ccc(Cl)cc1NC(=O)COc1ccc2c(c1)OCO2  -5.11%
20. O=C1CC(c2ccccc2)C(c2ccccc2)=NN1 (stereo unspecified)  -4.55%
21. COC(=O)c1ccc(NCC(=O)c2ccccc2)cc1  -4.54%
22. Clc1ccc(CN2CCN(/N=C/c3cccnc3)CC2)cc1  -3.56%
23. CCCN(C(=O)c1nc2nccc(C)n2n1)c1c(N)n(Cc2ccccc2)c(=O)[nH]c1=O  -3.26%
24. COc1ccc(CC(=O)Nc2ccc3c(c2)CCC3)cc1S(=O)(=O)N1CCOCC1  -3.24%
25. CCC(=O)c1ccc(OCC(=O)N(CC)CC2COc3ccccc3O2)cc1 (stereo unspecified)  -3.1%
26. COc1ccc(CNC(=O)COC(=O)c2ccc(C)c(S(=O)(=O)N3CCOCC3)c2)cc1OC  -3.02%
27. CC(=O)Nc1ccc(-c2nc3ccccc3o2)cc1  -1.93%
28. CC1(C)CC(=O)c2ccc(O)cc2O1  -1.61%
29. O=C(c1ccc2c(c1)C(=O)N(c1ccc(Cl)cc1)C2=O)N1CCN(c2ccccn2)CC1  -1.51%
30. COc1cc2c(cc1OC)C(c1ccc(C)o1)CC(=O)N2 (stereo unspecified)  -1.02%
31. CCC1([N+](=O)[O-])COC(c2ccc(C(C)C)cc2)OC1 (stereo unspecified)  -0.561%
32. COc1cc(F)c(C2=CC(=O)CC(C)(C)C2)cc1F  0.584%
33. Cc1sc2ncnc(N3CCC(C(=O)Nc4nc5ccc(Cl)cc5s4)CC3)c2c1C  0.865%
34. O=C(N/N=C/c1cc(Br)c(O)c([N+](=O)[O-])c1)C(O)(c1ccccc1)c1ccccc1  1.49%
35. CCCCn1c(N)c(N(CC(C)C)C(=O)CN(C)S(=O)(=O)c2ccc(F)cc2)c(=O)[nH]c1=O  2.2%
36. O=C1N[C@@H](Cc2ccccc2)C(=O)N2[C@@H]3N(S(=O)(=O)c4ccc(F)cc4)c4ccccc4[C@]3(Br)C[C@@H]12  2.9%
37. COc1cc(/C=C/C(=O)OCC(=O)N2CCOCC2)ccc1OCC#N  3.73%
38. Nc1ccn(CC(=O)N2CCN(c3ccccn3)CC2)c(=O)n1  5%
39. CCn1c(SCC(=O)NCC2CCCO2)nc2ccccc21 (stereo unspecified)  5.12%
40. O=C(Nc1ccn(CCCNCc2ccc3[nH]ccc3c2)c(=O)n1)OCc1ccccc1  5.42%
41. O=C(c1cnccn1)N1CCN(S(=O)(=O)c2cccc(Cl)c2)CC1  5.65%
42. O=Cc1cn(Cc2ccccc2)nc1-c1cccnc1  5.66%
43. CC(CN1CCCCC1)OC(=O)c1ccccc1Cl (stereo unspecified)  5.79%
44. COc1ccc(CNC(=O)COC(=O)C2=Cc3ccccc3OC2)cc1  5.91%
45. COc1ccc(-c2nc3c(s2)CCc2onc(-c4ccc(Br)cc4)c2-3)cc1  6.47%
46. CCCCOC(=O)Cn1c(=N)n(CCN(CC)CC)c2ccccc21  6.51%
47. CCOC(=O)C1CCN(CC(=O)Nc2ccc(OC)c(S(=O)(=O)N3CCCCC3)c2)CC1  6.66%
48. CCc1c(Nc2ccccc2Cl)nc(N)[nH]c1=O  7.34%
49. O=C(COC(=O)c1cccs1)Nc1ccccc1Cl  7.58%
50. CN(CC(=O)NCc1ccc2c(c1)OCO2)CC(=O)Nc1ccc(F)c(F)c1F  7.62%
51. CCOc1cccc2cc(C(=O)OCC(=O)Nc3c(C)cccc3CC)c(=O)oc12  7.95%
52. CN(C)CCn1c2c(c(SCC(=O)Nc3ccccc3C(F)(F)F)nc1=O)CCCC2  8.07%
53. CN(CC(=O)Nc1ccc(F)c(F)c1F)C(=O)C1CC(=O)N(C2CCCC2)C1 (stereo unspecified)  8.33%
54. COc1cc(/C=C2\CCCc3c2nc2ccccc2c3C(=O)O)cc(Cl)c1O  8.48%
55. N=C1c2ccccc2-c2ccccc21  8.98%
56. O=C(OCC(=O)N1CCCCCC1)c1ccc(Cl)nc1  9.32%
57. O=C(NNC(=O)C1CCN(c2ncccn2)CC1)c1ccccc1  10.3%
58. O=C1c2ccccc2S(=O)(=O)c2cc(N3CCN(c4ccccn4)CC3)ccc21  10.4%
59. C#CCOCCOCCOCCNc1nc(N2CCN(C(=O)[C@H](CCC(=O)O)n3cc(CN)nn3)CC2)nc(N2CCN(C(=O)[C@H](CCC(=O)O)n3cc(CN)nn3)CC2)n1  11.3%
60. CCc1ccc(C(=O)C(C)OC(=O)CN2C(=O)NC3(CCCC3)C2=O)cc1 (stereo unspecified)  11.3%
61. CC(C)CC1NC(=O)c2cc(Cl)ccc2-n2c1nc1ccccc1c2=O (stereo unspecified)  11.4%
62. CC(C)(C)OC(=O)C[C@@H]1C/C=C\C[C@@H](CC(=O)NCCO)C(=O)N[C@H](Cc2c[nH]c3ccccc23)COC1=O  12.1%
63. COc1ccc(-n2nc(C(=O)NCC(=O)N3CCC(C(N)=O)CC3)c3ccccc3c2=O)cc1OC  12.3%
64. Brc1ccccc1CN1CCC(Cc2ccccc2)CC1  13.6%
65. Cc1cccc(NC(=O)c2ccccc2NC(=O)C(C)(C)C)n1  14.2%
66. CC(C)c1cc(N=O)cc(C(C)C)c1O  15%
67. Cc1ccc(-c2csc(NC(=O)c3cnccn3)n2)cc1C  15.7%
68. O=C(CCc1nc2sc3c(c2c(=O)[nH]1)CCCC3)NCC(=O)Nc1ccccc1Br  16.5%
69. O=C(O)c1ccc(S(=O)(=O)N2CCC(Cc3ccccc3)CC2)cc1  17%
70. CC(CN1CCOCC1)OC(=O)c1ccc(Cl)cc1Cl (stereo unspecified)  17.4%
71. Cc1cc(C)c(S(=O)(=O)n2cc(C(C)C(N)C(=O)O)c3ccccc32)c(C)c1 (stereo unspecified)  20.4%
72. COC(=O)c1ccc(/C=C/c2c(-c3ccc(OC)cc3)sc3ccccc23)cc1  20.7%
73. C#CCNc1ccc(C(=O)OCC)cc1  20.7%
74. CC(=O)c1c(C)[nH]c(C(=O)COC(=O)CCOc2ccc(C)cc2)c1C  21.2%
75. CCOc1ccc(NC(=O)COC(=O)C2CCC(=O)N2)c([N+](=O)[O-])c1 (stereo unspecified)  21.4%
76. O=c1[nH]c2c(c(=O)n1-c1ccccc1)CCO2  25.9%
77. CC1CN(C(=O)c2ccc([N+](=O)[O-])s2)CC(C)O1 (stereo unspecified)  26.4%
78. CNc1nc(=O)n(C2CCCO2)cc1C (stereo unspecified)  29.5%
79. COc1cc2c(cc1OC)C(c1ccncc1)CC(=O)N2 (stereo unspecified)  29.9%

For `Cc1cc(C)c(CN2CCN(C(=O)Cn3ccc(NC(=O)OCc4ccccc4)nc3=O)CC2)c(C)c1`, the Potency was 4.47 µM (active).
In the case of `CN1CCN(C2Cc3ccc(Cl)cc3Sc3ccc(F)cc32)CC1` (stereo unspecified), the Potency is reported as 31.6 µM (active).
In the case of `CCCn1c(=N)n(CC(=O)c2ccc(Cl)c(Cl)c2)c2ccccc21`, the Potency is reported as 10 µM (active).
With `CN(Cc1cccnc1)C(=O)c1cc(COc2ccc3ncccc3c2)on1` the Potency was 3.98 µM (active).
With `O=C(c1ccc2c(c1)N(Cc1ccc(F)cc1)C(=O)c1ccccc1S2(=O)=O)N1CCN(c2ccccn2)CC1` the Potency was 25.1 µM (active).
With `CCCOc1ccccc1C1CC(=O)Nc2cc3c(cc21)OCO3` (stereo unspecified) the Potency was 2.24 µM (active) and 3.55 µM (active).
With `O=C(Nc1nc(-c2ccc3c(c2)OCO3)cs1)c1ccncc1` the Potency was 12.6 µM (active).
For `Cc1ccc(-c2csc(NC(=O)C3=COCCO3)n2)cc1C`, the Potency was 7.94 µM (active).
With `Cc1cccc(NC(=O)c2ccc(COc3ccccc3[N+](=O)[O-])o2)n1` the Potency was 25.1 µM (active).
For `NC(=O)c1ccc(CN2CCC(Cc3ccccc3)CC2)cc1`, the Potency was 11.2 µM (active).
In the case of `CC[C@@H]1Cc2cc(O)ccc2C2=C1c1ccc(O)cc1C[C@H]2CC`, the Potency is reported as 3.16 µM (active).
With `COc1ccc(-n2nc(C(=O)NCC(=O)N3CCCCCC3)c3ccccc3c2=O)cc1Cl` the Potency was 11.2 µM (active).
With `O=C(COC(=O)c1c2c(nc3ccccc13)/C(=C\c1cccs1)CCC2)Nc1ccccc1Cl` the Potency was 4.47 µM (active) and 2.51 µM (active).
With `COc1ccc(NS(=O)(=O)c2cc(NC(=O)/C=C/c3cc(OC)c(OC)c(OC)c3)ccc2N2CCCCC2)cc1` the Potency was “inactive”.
For `COc1cc(/C=C/C(=O)Nc2ccc(OC)c(S(=O)(=O)N3CCOCC3)c2)ccc1OCC#N`, the Potency was 7.08 µM (active).
For `COc1ccc(CCC(=O)Nc2ccc(Cl)c(S(=O)(=O)N3CCOCC3)c2)cc1OC`, the Potency was 11.2 µM (active).
With `Cc1ccc2nc(-c3ccc(NC(=O)c4cccnc4)cc3)oc2c1` the Potency was 10 µM (active).
With `Cc1sc2ncnc(N3CCC(C(=O)Nc4ccc(F)cc4Cl)CC3)c2c1C` the Potency was 11.2 µM (active).
For `CCc1ccc(C(=O)NNC(=O)C2CCN(c3ncnc4sc(C)c(C)c34)CC2)cc1`, the Potency was 12.6 µM (active).
In the case of `O=C1/C(=C\c2cccnc2)CN(Cc2ccccc2)C/C1=C\c1cccnc1`, the Potency is reported as 6.31 µM (active).
In the case of `CC(C)OC(=O)c1ccc(NCc2cc(O)ccc2O)cc1Cl`, the Potency is reported as 6.31 µM (active).
With `COC(=O)c1ccc(NCc2cc(O)ccc2O)cc1` the Potency was 5.01 µM (active).
